Measurements as given in ChEMBL document CHEMBL3988442, “University of Dundee, Small-Polar-MMV Screening Library” (2021).
Screen size: about 66,000 compounds; about 960 (1.5%) showed an effect of 50% or more. The list comes from a sample in which strong results are over-represented; it also holds similar structures and randomly drawn compounds.

Test system: Trypanosoma brucei
Test: Trypanosoma brucei 72 hour study
Type: functional, organism-based
Parameters: scale not given: in the data most compounds retested in dose-response had high values

SMILES	Percent Effect (30.3 µM, […])	Percent Effect (30 µM, 30.03 µM)
CCC(C)N(Cc1ccsc1)C(=O)c1ccc2[nH]nnc2c1 (centres undefined)	–	2.149%
CN(Cc1ccncc1)C1COC2(CCN(Cc3ccsc3)CC2)C1.O=C(O)C(F)(F)F.O=C(O)C(F)(F)F.O=C(O)C(F)(F)F (centres undefined)	–	11.15%
CC(C)c1nnc2ccc(N3CCCC(C(=O)Nc4nccs4)C3)nn12 (centres undefined)	–	-31.38%
CN(C)c1cccc(C2CCCN2Cc2nnnn2C2CC2)c1 (centres undefined)	–	-5.59%
CCc1ncc(CN2CCOC(Cc3cccc(F)c3)C2)cn1 (centres undefined)	-57.81%	–
Cc1nn(C)c2c(=O)n(CC(=O)NCC3CCCO3)ccc12 (centres undefined)	–	-1.766%
CC(C)NC(=O)[C@H]1C[C@@H]2CN(C(=O)NCc3ccccc3)C[C@H]1O2	–	43.99%
Cc1cc(CN2CCC(CNS(=O)(=O)c3ccc(Br)s3)CC2)c(C)o1	55.92%	–
CCn1cc(S(=O)(=O)N2CCC(C)Sc3ccccc32)cn1 (centres undefined)	–	-33.91%
O=C(CN1C[C@H]2C[C@H](OCc3ccccc3)C[C@H]2C1)N1CCOCC1	-15.88%	–
C/N=C1/c2cc3cc(OC)ccc3n2CCN1Cc1ccccc1.Cl	–	62.06%
CC(C)c1nnc2n1CC(CNC/C=C/c1ccccc1)CC2 (centres undefined)	–	7.913%
O=C(O)C(F)(F)F.O=C(c1ccco1)N1CC[C@@H]2O[C@H](COCCN3CCCC3)CC[C@@H]21	–	43.22%
CSc1ccc(-c2nc(CN3C[C@@H](C)NC[C@@H]3C)c(C)o2)cc1	65.6%	–
COCCCN(C)c1cc(C(F)(F)F)nc(-c2cccnc2)n1	–	14.1%
O=C(c1cc(=O)n(-c2ccccc2)[nH]1)N1CCOC(C(F)(F)F)C1 (centres undefined)	–	25.14%
CCN1CCN2CCCN(S(=O)(=O)c3ccc(C)cc3C)C2C1=O (centres undefined)	8.732%	–
CN(C)c1ccc(-c2cc(C(=O)O)cc(S(=O)(=O)NC3CC3)c2)cc1	–	102.4%
Cc1c(Cl)cccc1S(=O)(=O)NCC(O)c1cccn1C (centres undefined)	15.12%	–
O=C1NCC2(CCCN(Cc3ccccc3F)C2)Oc2ccccc21 (centres undefined)	-8.26%	–
CC(C)(C)C1CC(=O)Nc2c1cnn2Cc1ccco1 (centres undefined)	–	53.72%
Cc1cccc(N2CCC3(CCCN(C(=O)c4cccnc4)C3)CC2)n1.O=C(O)C(F)(F)F.O=C(O)C(F)(F)F	–	-24.82%
Cc1ccc(C)c(NC(=O)c2cc(S(=O)(=O)N3CCSCC3)c[nH]2)c1	–	69.72%
Cc1nn(C)c2cnn(CC(=O)NCc3ccccc3F)c12	-20.3%	–
CN(CC1COc2ccccc2O1)C(=O)C1=NN(C)C(=O)CC1 (centres undefined)	–	-29.23%

SMILES	Percent Effect (30.3 µM, […])	Percent Effect (30 µM, 30.03 µM)
Cn1cc(N2CCC3(CCCN(Cc4ccc(F)cc4)C3)C2=O)cn1.O=C(O)C(F)(F)F (centres undefined)	–	66.19%
O=C(N[C@H]1CC[C@@]2(CCC(=O)N2CC2CC2)CC1)c1cnccn1	-8.587%	–
CN1C(=O)CC[C@@H]2[C@H]1CCN2S(=O)(=O)Cc1ccccc1	–	-49.38%
CN(CCN1CCOCC1)C(=O)CCc1cccc(Cl)c1	–	2.26%
COc1cc(CN2CC(=O)N(c3ccc(C)cc3)CC2C)cc(OC)c1 (centres undefined)	–	-11.31%
CCCN1CCN(C(=O)c2cnn(-c3ccccc3F)c2)CC1	–	55.35%
O=C(c1ccc[nH]1)N1CCCC(c2cc(C(F)(F)F)[nH]n2)C1 (centres undefined)	–	38.21%
CCn1cc(-c2cc(-c3cc(CN(C)C)cs3)nc(N)c2C#N)c(C)n1	–	-4.566%
Cc1cccnc1NCCNC(=O)c1cnc(-c2ccccn2)nc1O	–	99.84%
CCn1nc(C)c(-c2cncn2CCN(C)C2CCCC2)c1C.Cl	-4.685%	–
CCn1cc(NC(=O)c2c(C)nn(C)c2C)c(C(N)=O)n1	53.08%	–
COCCN1C(=O)[C@H]2CC[C@@H]1CN(S(=O)(=O)c1ccc(C#N)cc1)C2	-35.87%	–
COC1CCN(C(=O)Cc2csc(-c3ccc(F)cc3)n2)CC1	9.7%	–
COc1cc(-c2nc3c([nH]2)CCCNC3=O)ccc1O	–	4.773%
O=C(CCSc1ccccc1F)N1CCN(c2cnccn2)CC1	–	98.54%
Cc1cccc(C2CCCN2Cc2nc(N)nc(N(C)C)n2)c1C (centres undefined)	–	100.5%
O=C(Cc1ccc2c(c1)CCCC2)Nc1cccnc1N1CCSCC1	–	7.169%
Cc1cc(C(F)(F)F)nc(CCNC(C)Cn2ccnc2)n1 (centres undefined)	–	-48.3%
COCC1c2c(cnn2CC2CC2)CCN1Cc1cccs1.O=C(O)C(F)(F)F.O=C(O)C(F)(F)F (centres undefined)	–	-88.48%
CN(C)S(=O)(=O)c1cccc(CNc2cc(CO)ccc2Cl)c1	18.15%	–
O=C(Nc1cccnc1)[C@@H]1CCO[C@@H]2CCN(Cc3cccnc3)C[C@@H]21.O=C(O)C(F)(F)F.O=C(O)C(F)(F)F.O=C(O)C(F)(F)F	–	-27.43%
CCCN1CCC(NC(=O)c2csc(C)c2C)CC1	-65.99%	–
CCOCC(=O)N1C[C@@H]2CCN(c3cnccn3)C[C@@H]2C1.O=C(O)C(F)(F)F	-17.39%	–
O=C(CCc1ccco1)N1CCCC(n2cccn2)C1 (centres undefined)	12.32%	–
